Screens (PubChem BioAssay)
S16 viability – toxic to S16 Pmp22-F2sN Schwann cells; S16 Pmp22-F2sN Schwann cells viability, CellTiter-Glo, 24 h; Potency, µM (top dose mostly 57.5 µM), for inactives: top-dose activity change, negative = cytotoxicity, actives largely listed as cytotoxic; 43,000 tested, 0.48% active; AID 1508642; note: potency is the fitted concentration of half-maximal effect; % is set by controls: 0 for no effect and ±100 for the full control effect; nearly all actives have a fitted effect of over 65% in size
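Luminescence from CellTiter-Glo, read by CCD camera after a 15 min room-temperature incubation, served as the viability signal. Reporter Schwann cells (S16 Pmp22-F2sN) had been treated with pin-transferred compounds for 24 h at 37C.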
p53null 39C tox – p53 null cell cytotoxicity, nonpermissive temperature | H1299 p53-null (neo) cells, 39C, ATPlite viability, 24 h | Potency, µM (top dose mostly 46.1 µM), inactives show at the top dose activity, negative = cell killing, usual class: cytotoxic | 55,000 tested, 0.97% active;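 note: potency is the fitted concentration of half-maximal effect; 0% = DMSO only and -100% = full killing by 100 µM tamoxifen; nearly all actives have a fitted effect of over 50% in size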
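Cells seeded at 600/well, 37C overnight. Compound added (up to 46 uM), plates shifted to 39C for 24 hr. ATPlite added, luminescence read after 20 min at room temperature.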
mTORC1 inh – reduces mTORC1 signaling in Tsc2 and p53 null MEF cells. 44,000 tested, 0.78% active. Tsc2-/- p53-/- MEF, phospho-rpS6 immunofluorescence/PI, 24 h. Potency, µM (series often up to 38.3 µM), for the others: at the top dose activity change, negative = inhibition, most hits filed as inhibitors;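 note: potency is the fitted concentration of half-maximal effect; plate controls were DMSO for no effect and rapamycin for full effect; nearly all actives have a fitted effect of over 50% in size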
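Tsc2-/-, p53-/- mouse embryonic fibroblasts (empty-vector line) exposed to compound 24 hrs at 37 C, fixed, immunostained for phospho-rpS6 and counterstained with propidium iodide. Acumen laser scanning gives % positive cells from Alexa 488/PI ratio, thresholded using 7.5 nM rapamycin; PI count gives viability.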
p53null 32C kill – kills p53 null cells at the permissive temperature; 55,000 tested, 0.62% active; AID 903; Potency, µM (titrated, usually from 46.1 µM), for the others: at the highest dose activity change, negative = cytotoxicity, actives largely listed as cytotoxic; H1299-neo p53 null cells, ATP luminescence, 24 h, 32C;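 note: potency is the fitted concentration of half-maximal effect; 0% = DMSO only and -100% = full killing by 100 µM tamoxifen; nearly all actives have a fitted effect of over 55% in size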
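ATP-content luminescence in p53-null H1299-neo cells after 24 h compound exposure (up to 46 uM) at 32C permissive temperature; 0% and 100% killing set by DMSO and 100 uM tamoxifen; Hill-equation AC50.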
PMP22 txn prim – PMP22 gene transcription modulation. 43,000 tested, 2% active. S16 Pmp22-F2sN Schwann cells (luciferase reporters placed in the Pmp22 gene), FLuc/NLuc coincidence luminescence, 24 h. Potency, µM (doses to about 57.5 µM), for inactives: top-dose activity change, negative = inhibition, actives largely listed as inhibitors; active = clear falling dose curves in both reporters; inconclusive = both reporters move, but less clearly or upward; inactive = either reporter flat; the % is the NLuc reporter signal; note: potency is the fitted concentration of half-maximal effect; % is set by controls: 0 for no effect and ±100 for the full control effect
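qHTS, 1536-well. Cells seeded, compounds added by pin tool, 24 h 37C. Nano-Glo reagent 1 (lysis/FLuc), 10 min RT, read; Stop&Glo, 10 min RT, read NLuc.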
NLuc saturating – NanoLuc enzyme inhibition artifact for PMP22 screen. shares compounds with PMP22 txn prim. Secreted NLuc enzyme (filtered S16 cell medium), Nano-Glo luminescence. Potency, µM (titrated, usually from 57.5 µM), for the others: at the top dose activity change, negative = inhibition, actives largely listed as inhibitors. 690 tested, 4% active. AID 1508638; note: potency is the fitted concentration of half-maximal effect; % is set by controls: 0 for no effect and ±100 for the full control effect
NLuc Km counter – inhibits NanoLuc under Km conditions, PMP22 counter-screen; AID 1508639; secreted NLuc enzyme, coelenterazine luminescence, Km conditions; 690 tested, 5% active; Potency, µM (series often up to 57.5 µM), without a hit: at the highest dose activity change, negative = inhibition, usual class: inhibitors; shares compounds with PMP22 txn prim; note: potency is the fitted concentration of half-maximal effect; % is set by controls: 0 for no effect and ±100 for the full control effect
FLuc counter – firefly luciferase enzyme inhibition artifact for PMP22 screen. shares compounds with PMP22 txn prim. purified P. pyralis FLuc, luminescence, 10 min. Potency, µM (titrated, usually from 57.5 µM), for the others: at the highest dose activity, negative = inhibition, hits mostly inhibitors. 690 tested, under 10 active; note: % of control where 0% means no effect
Target sequence (P08659 whole entry, looked up): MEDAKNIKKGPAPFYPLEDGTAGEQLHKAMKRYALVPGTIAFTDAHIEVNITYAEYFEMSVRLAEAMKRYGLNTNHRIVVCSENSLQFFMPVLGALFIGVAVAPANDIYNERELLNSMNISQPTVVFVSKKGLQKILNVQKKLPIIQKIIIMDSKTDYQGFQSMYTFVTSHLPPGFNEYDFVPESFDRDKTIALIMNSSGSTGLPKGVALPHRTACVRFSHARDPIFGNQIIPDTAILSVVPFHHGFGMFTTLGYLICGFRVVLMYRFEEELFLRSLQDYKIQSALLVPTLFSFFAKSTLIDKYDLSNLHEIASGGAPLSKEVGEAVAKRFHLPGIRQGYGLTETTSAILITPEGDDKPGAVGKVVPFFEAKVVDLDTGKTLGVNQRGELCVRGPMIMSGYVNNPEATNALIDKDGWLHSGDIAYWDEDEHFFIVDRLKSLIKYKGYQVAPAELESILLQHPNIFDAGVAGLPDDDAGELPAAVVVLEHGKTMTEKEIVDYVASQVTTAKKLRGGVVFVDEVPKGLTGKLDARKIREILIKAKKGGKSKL
S16 viab conf – S16 Schwann cell cytotoxicity, confirmatory | Potency, µM (series often up to 57.5 µM), without a hit: top-dose activity change, negative = viability loss, most hits filed as cytotoxic | shares compounds with PMP22 txn prim | S16 Schwann cells viability, CellTiter-Glo ATP luminescence, 24 h | 690 tested, 7% active | AID 1508641; note: potency is the fitted concentration of half-maximal effect; % is set by controls: 0 for no effect and ±100 for the full control effect
PMP22 txn conf – PMP22 transcription modulation, confirmatory; shares compounds with PMP22 txn prim; S16 Schwann cells Pmp22-F2sN, dual luciferase, 24 h; Potency, µM (titrated, usually from 57.5 µM), for the others: at the highest dose activity change, negative = inhibition, most hits filed as inhibitors; 690 tested, 22% active; AID 1508646; active = clear falling dose curves in both reporters; inconclusive = both reporters move, but less clearly or upward; inactive = either reporter flat; the % is the FLuc reporter signal; note: potency is the fitted concentration of half-maximal effect
Active calls of the source: *; u = inconclusive; x = no result given. Only some compounds are listed: those with a hit (about 3.2% of all), similar ones and a draw of the others. Unless noted, calls come from the whole dose curve; as a rule, active = well fitted curve in the direction sought with a large enough effect; inconclusive = small, poorly fitted or top-dose-only effect, or another doubt; inactive = no such curve, though single readings can be large; an effect the other way counts as inactive or inconclusive.

SMILES	S16 viability	p53null 39C tox	mTORC1 inh	p53null 32C kill	PMP22 txn prim	NLuc saturating	NLuc Km counter	FLuc counter	S16 viab conf	PMP22 txn conf
CCC(C)n1c(=N)c(C(=O)NC2CCCC2)cc2c(=O)n3ccccc3nc21 (configuration not stated)	-3%	36%	-2%	-8%	9.5µM*	-17%	-5%	5%	u	-31%
Cc1ccc(S(=O)(=O)c2nc(-c3ccc(F)cc3)oc2N2CCN(c3ccccc3)CC2)cc1	4%	5%	-8%	2%	0%	x	x	x	x	x
CCOc1ccccc1NS(=O)(=O)c1cc(-c2cnc(C3CC3)o2)ccc1C	1%	-8%	-3%	-7%	u	x	x	x	x	x
CC(=O)c1ccc(NS(=O)(=O)c2cc(-c3cnc(C4CC4)o3)ccc2C)cc1	u	12%	-19%	-1%	u	x	x	x	x	x
COc1cc(C2CC(=O)Nc3cc4c(cc32)OCCO4)cc(Br)c1OC (configuration not stated)	u	-9%	u	16%	0.67µM*	-4%	-8%	4%	-4%	u
Cc1ccc(-n2c(SCc3nc(-c4ccc(Cl)cc4)no3)nnc2-c2ccncc2)cc1	u	u	-20%	13%	13µM*	-18%	u	-3%	-7%	u
CCOc1ccc(-c2nc(CSCC(=O)NCCc3ccccc3)c(C)o2)cc1	-29%	37%	3%	1%	u	u	u	19µM*	-24%	-90%
COc1ccc(CNC(=O)c2cc(-c3ccc(OC)cc3)nc3n[nH]c(-c4cccc([N+](=O)[O-])c4)c23)cc1	3%	14%	1%	4%	u	x	x	x	x	x
Cc1cc(Br)cc2c1N(Cc1ccccc1OC(C)C)C(=O)C2=O	u	u	u	u	9.5µM*	u	u	-21%	u	15µM*
Cc1cccc(-c2nnn3c2nc(NCc2ccc4c(c2)OCO4)c2ccccc23)c1	0%	u	-11%	-4%	17µM*	-12%	-20%	-10%	-23%	15µM*
CCCCN(CC)CCCNC(=O)c1cc2c(=O)oc3ccc(C)cc3c2s1	6%	10%	-2%	3%	u	x	x	x	x	x
CCOc1ccc2oc(=O)cc(CN3CCN(Cc4ccc(F)cc4)CC3)c2c1	u	-9%	-5%	-5%	14µM*	-9%	9%	-3%	-9%	-17%
CCOC(=O)c1cccc(NS(=O)(=O)c2cc(Br)cc3c2N(C(=O)C2CC2)CC3)c1	0%	16%	0%	15%	u	x	x	x	x	x
O=C(CSc1nc2ccsc2c(=O)n1-c1ccc(Br)cc1)NCc1ccc(Cl)cc1	2%	1%	u	-3%	12µM*	-5%	-2%	5%	3%	u
CCOc1ccc(CCNC(=O)CCc2c(C)nc3c(-c4ccccc4)c(C)nn3c2C)cc1OCC	7%	-24%	-7%	-1%	-27%	x	x	x	x	x
